The whole screen tested about 53,000 sequences, of which about 3,700 (7%) were called active. Shown is part of a subset that was picked to be rich in actives. Values without a mark were called inactive.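 How the source made its calls: active means gene knockdowns whose robust z-score for IL-1 alpha signal is at least 2 or at most -2, so actives lie on both sides; inactive means the rest.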

The values that follow come from PubChem BioAssay AID1508600 (Functional Genomics Laboratory (NCATS/FGL), 2020).

The nature of this test: Components of the Cytosolic LPS Sensing Pathway: Gene Identification via Genome-wide siRNA Screen.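 Further: robust z of the log signal after scaling to non-targeting control siRNA wells of the plate.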 The note with it: RAW264.7 macrophages, IL-1a HTRF, actives lie on both sides, screened at 100 nM (by protocol), cells primed 5 h with Pam3CSK4 first. The procedure, abridged: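 Supernatant IL-1a by HTRF from RAW264.7 cells primed with Pam3CSK4 (5 hours) and transfected with LipidA (24 hour) after 48h siRNA knockdown at 100 nM; cell viability checked with CellTiter-Glo.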
Regarding GGAUAGAGCACAGAUCCAGTT against St8sia5, the z-score is 2.38 (active).
Next, GGUCCGAUAUCUGAGUCUCTT against Hic1: 0.471.
The same measure for GGAGGAAAUGAAAACCUUUTT against Cep89: -0.823; for CGAAGAGAUCUCACUAUAATT against Trnt1: 1.21.
As to GGUUGUUGUGACCUUCCUGTT against Bod1, the z-score was -2.65 (active).
GCUGUUUGAAGCUGAUACCTT against Fads3: the z-score was -0.0526.
The same measure for GCCAAGGGUUUGAAAGCCATT against Tpm1: -0.949.
The same measure for GGAACUCCUGACUCUCAGATT against Htra2: -1.19; for GGAGAUAUCCAUCAAUAGUTT against Nbr1: 0.874.
Next, GGCAUCUUUCACAGUUUUGTT against Hspa12b: 2.13 (active); GGUCUCACAGCAGUACUCATT against Clk4: -1.46; GGAUGUUAAAGCCAUAUACTT against Msh6: -0.788.
In the case of GGGCUUUGCUGUCUAUGCATT against Dmwd, the z-score is -0.617.
For the sequence GGCUGUCACCCUACAUGACTT against Uba1, the z-score was 0.0469.
The same measure for GGUUACAUGGAUUGAAGCUTT against Scrn3: 0.183; for GGAGAGUAUGGACAGUAUUTT against Pgc: 2.96 (active).
For the sequence GCUGAAGACCGACUACAAGTT against Cnih1, the z-score was 0.569.
The same measure for GACACCCUGUGACACCAAGTT against Sprr1b: -0.597.
The same measure for GCCUCAACAUGAUCCCGAGTT against Ccdc172: -3.34 (active); for GCGUACGUUCUCCUAACAUTT against Hbs1l: -1.9; for GGUUUAACUAGAAUUUGGUTT against Cyp2ab1: 1.75.
In the case of CGGUUCCAACCUUGAAAAATT against H1f10, the z-score was -0.676.
The same measure for CCUUCCUCGUGAUUCGCUATT against Lman2l: -0.461.
The same measure for GCUAACAACGUGUGCUUCUTT against Fam20a: -0.174; for GGUGAGUUAUAAAAGACCATT against Pex12: -0.0509; for GCAACCGCGUCACAUUGAATT against Bicc1: 0.655.
Next, GGCAUCGUCACCAAACUGUTT against Fgf11: -2.51 (active); GGAGAAAAGCUGUAUACACTT against Tmem177: 1.22; GGCUAAAGUGAGCUCUUCATT against Nob1: -0.947.
Regarding GGUGUCUUUUUUUACAAGATT against Tnfsf11, the z-score is 0.233.
Next, GGAGUGAUGUCCAUACUGGTT against Leap2: -2.57 (active).
Next, “GCCUAUCACGAGCUAUGAUTT against Shkbp1”: -1.5.
The same measure for GGCUAAAGCGAAAAAAAAGTT against Msl3: -0.114; for GGCUUUGAGAUAUGAACAGTT against Arrdc2: 2.53 (active).
In the case of GGUCAUGAUCAAGACACAUTT against Tmem63c, the z-score was 0.371.
The same measure for GGAAAAAAUCAAGAGUGAATT against Fam50a: -0.157; for GCCUUAUCCUGAGAAUGGCTT against Lrrc47: -0.61.
The same measure for GGCAUUGGAAUAAAAUUUGTT against Rfk: 0.267; for GGAUUCCCUGUAUGCCCAATT against Rpl36al: -0.23.
Next, GGAAAUUUUCAAGCUCAAGTT against Gsdmd: -2.44 (active).
Turning to GGUAGAAGUGAAAAAGAUATT against Bhmt, the z-score is -0.386.
Next, GCCACACUUAAGUCAGACCTT against Tprn: 0.597; GGUUUUGUCCAGAAGAAUATT against Kl: -0.574; GGUAUUUUGACCGAAUCAATT against Add3: -0.294.
The same measure for CCUUCAAUCUUUCUUUCUGTT against Olfr1465: -0.635; for CGUGAUUGAAUCUCAGGAGTT against Spata24: -2.14 (active).
For the sequence GCAUCAGAUUAUCUCACUGTT against Mtrf1l, the z-score was 0.261.
CCGACCAGAAGCUUUAAAGTT against Msrb1: the z-score is 1.05.
The same measure for GGUUGAAACUGCUCUCAAGTT against Prl2a1: 1.77.
Next, GCCUGCAUUGCAAAUGAAATT against Krtap13-1: -0.257; GCCAUGCUCACUGAACUUCTT against Nanp: -2.3 (active).
The same measure for GGCAAUGAAUUUAACAAUCTT against Zfp874a: -0.351; for GCUAAAUUCAGCUGAGGCUTT against Kdm4d: -0.217.
On to GGCCAAAUGAAGUCAAAAGTT against Srsf12, for which the z-score was -0.212.
Next, GGAAAUAAUGACCAAGUACTT against Grk5: -1.32; GGAAGAACAGAGGCAGAAGTT against Trpv3: -0.629; GGCAAAUGGGAAGAAUUCCTT against Mep1b: 0.228.
Next, GGAGGGAAGCGAGAGUUUUTT against Emilin2: 2.25 (active); GUACAAGCUCAAGUGCUCGTT against Casz1: -0.463; GCAGUGGGAAUCGAUAAAGTT against Fgfr2: -0.876.
On to GGACUAAGCAAUCUCUUUUTT against Gspt2, for which the z-score was 0.81.
The same measure for CCAUCGACUGUUUCAUCCUTT against Olfr987: -0.915; for GGAUUCAAACUGGUUUUCATT against Ptcd3: 1.8; for GGUCUUCGCCACAUGGAAATT against Crkl: 0.436.
Next, GGCUUUGGUCAAGGAGAAGTT against Pias4: -1.32; CCUUCAGACUGUCAACAAUTT against Chrm2: -0.386; GGCAGUUCUUAAGUAAUCATT against Fem1al: 0.924.
The same measure for GGCUUUUGAAGCCAUCAAGTT against Mrpl57: -1.2.
Regarding GGUGGGAAGAUAGAUAAAATT against Mamstr, the z-score is 3.28 (active).
Next, AGAGGAAGCUCGAAAACGGTT against Zrsr2: -0.2.
Next, GGAUAUUCACUUUCAUAUGTT against Gulp1: 1.25.
Turning to GCGGGAGAAGCUAAUGAAATT against Ndufs5, the z-score is 2.21 (active).
Next, “GCCUCACAGAUUGAUAAUATT against Akt3”: -1.23; GGAAAGAAAGACUAGUAAATT against Cpne1: 0.815; GGACCCAUUGGUCAUCAUATT against Tent5b: 0.18.
Next, GAAAAAAAUCCGUUCCCUCTT against Mrpl33: 0.257.
Next, CCAUAUAACUGCCAAUAAUTT against Ankrd7: -2.02 (active).
Turning to GGAGGCAGCAGUUAUUGUGTT against Ly6a, the z-score is -0.486.
Next, GCUGGGCUUCAACGAUUACTT against Efna4: 1.3.
Next, GCAUGUGAAAUCUAGAUCATT against Cks1b: -0.0851; GGCUCUUCACUCAUGUAUGTT against Olfr703: -0.931.
Take GGCAUGGAAUGAGCUUUUCTT against Nr2e3: the z-score is 3.83 (active).
Turning to GGAUGAAACUAUUCAGCACTT against Chml, the z-score was -0.635.
Next, CCAUUCCAGUUAUGUCAAUTT against Pus3: -1.06; CCAUCUGAUUAAUGGCUUCTT against Tm7sf2: 1.03.
The same measure for GGUUCAAAUGUUCUCCAUATT against 9530080O11Rik: 2.55 (active).
Turning to CGUAAAACUCUUAGGCAUGTT against Npm1, the z-score was 1.13.
Next, GUGUGCUAUGAGCAAUGCCTT against Sprr2a1: -1.34.
Next, GCAUGCUUAAGCCUAUAAATT against Ncstn: -1.88; GGUGGUUACCAUCUUACUUTT against Trhr: 0.532.
The same measure for GGACUCUUUUAUGAGUUUGTT against Lims1: 0.757; for GUAUGACCAGAAGAAAAAGTT against Lrrc72: -2.19 (active).
Turning to GGAUUAUAUGCCAAGUGAUTT against Phyh, the z-score was 0.179.
Next, CCAAUUGGAAGAAUCCAGGTT against Gsdmc3: -0.542.
The same measure for GCUGGAGGACUCAUGUUCATT against Dimt1: -0.0153; for GGAUGAAUUCAUUGAAGAATT against Btk: 0.321.
Next, GGCUUUUUUGCCAUUGCUATT against Wnt9b: 0.19; CUCUCGAACAAUCAACCACTT against Olfr315: 2.05 (active).
As to GGCUUUAAUGCCUGUAUUATT against Ilvbl, the z-score is -0.185.
For CGAGCACCUAUUCAUCAUATT against Tdo2, the z-score is 0.889.
The same measure for GUUGUCCUCUUUGUCAUCATT against Olfr502: -3.63 (active); for GGUCCAAUUUUAUAACAGUTT against Dmtf1: 0.359; for GAGACACUUGUGCUGUAGGTT against F730035P03Rik: 0.108.
On to GGACUUCUCAUCCUAUUUATT against Iah1, for which the z-score is -0.638.
The same measure for GGCAGGUAUGGAUGUAUUGTT against Renbp: -1.72.
Turning to GGAUUCAGAAGGCCUCAGUTT against Olfr399, the z-score was 0.132.
For GGCACUUCUUGGACAUCAUTT against Sfxn5, the z-score is -0.019.
Next, GCGGCUUUGUAUACAAGUUTT against Vwc2l: 1.11.
